# HEK293 cAMP ctrl: parental HEK293 cAMP activation (counter-screen); parental HEK293 CNG cAMP sensor, membrane potential fluorescence; Potency, µM (series often up to 57.1 µM), usual class: activators; actives 2.5% (n = 73,000); AID 938; further: nearly all actives have a fitted effect of over 55% in size
#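 Parental HEK 293 cells stably expressing a modified CNG channel (no TSHR) report cAMP rise as membrane depolarization. Membrane potential dye with 100 uM RO 20-1724 was loaded for 60 min at room temperature, then compound added for 30 min; fluorescence read at 590 nm.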
# PK Bst: modulators of Bacillus stearothermophilus pyruvate kinase. Potency, µM. actives 1.2% (n = 51,000). purified pyruvate kinase, luminescence ATP production; ribose 5-phosphate activator present at AC10; in the data active means potency below about 11 µM; inconclusive means mostly about 12 µM to 25 µM;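 the screen sought inhibitors and activators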
# TSHR ag: agonists of human thyroid stimulating hormone receptor; HEK293-CNG-TSHR cells (CNG channel as cAMP sensor), membrane potential dye, cAMP; Potency, µM (series often up to 57.1 µM), actives largely listed as activators; actives 0.48% (n = 73,000); active means well fitted activation curve with a large enough effect in the main read-out, with a control signal flat, not every such curve was filed as active; inconclusive means small, poorly fitted or top-dose-only effect, or a change in a side signal; inactive means no such curve, though single readings can be large or run the other way; reference of the percent scale not stated here;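 further: the control signal comes from parental cells without the receptor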
# Target sequence (P16473 whole entry, looked up): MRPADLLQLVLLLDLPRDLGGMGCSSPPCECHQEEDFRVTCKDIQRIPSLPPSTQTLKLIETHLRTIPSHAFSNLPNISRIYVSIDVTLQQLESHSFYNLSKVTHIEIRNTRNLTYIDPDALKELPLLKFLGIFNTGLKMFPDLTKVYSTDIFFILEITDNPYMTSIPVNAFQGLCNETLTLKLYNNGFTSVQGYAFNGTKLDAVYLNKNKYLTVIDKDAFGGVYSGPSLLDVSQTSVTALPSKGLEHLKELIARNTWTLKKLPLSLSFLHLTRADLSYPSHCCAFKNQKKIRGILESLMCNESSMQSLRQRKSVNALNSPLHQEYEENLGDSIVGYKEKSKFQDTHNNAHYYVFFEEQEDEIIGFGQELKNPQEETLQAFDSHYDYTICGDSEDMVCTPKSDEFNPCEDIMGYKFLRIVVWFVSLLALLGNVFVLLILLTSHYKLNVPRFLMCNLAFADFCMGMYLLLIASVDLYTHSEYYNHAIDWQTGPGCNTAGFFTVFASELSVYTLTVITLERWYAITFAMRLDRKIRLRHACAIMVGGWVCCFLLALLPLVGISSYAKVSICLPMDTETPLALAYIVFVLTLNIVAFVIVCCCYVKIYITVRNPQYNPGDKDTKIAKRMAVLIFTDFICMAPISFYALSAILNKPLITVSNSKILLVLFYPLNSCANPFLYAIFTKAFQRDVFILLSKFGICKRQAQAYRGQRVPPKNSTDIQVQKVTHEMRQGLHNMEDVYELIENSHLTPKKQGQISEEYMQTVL
#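 HEK 293 cells stably expressing TSHR and a cAMP-gated CNG channel; parental CNG-only cells as counterscreen. Cells preloaded 60 min with membrane potential dye plus 100 uM RO 20-1724, then compound 30 min; fluorescence read at 590 nm.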
# Luciferase inh: inhibitors of firefly luciferase; purified firefly luciferase, luminescence, 8 min; actives 2.2% (n = 72,000); Potency, µM (series often up to 57.1 µM), hits mostly inhibitors; P08659; further: nearly all actives have a fitted effect of over 40% in size
#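 Substrate buffer containing 10 uM ATP (pH 7.2 imidazole, Mg2+, KCl, detergent, BSA) is dispensed, compound pinned in, then luciferase/luciferin detector mix added. After 8 min at ambient temperature, light output is measured.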
# GBA mod: human lysosomal glucosylceramidase modulation; Potency, µM; AID 360; actives 1.1% (n = 48,000); purified enzyme, resorufin glucoside fluorescence (screen aimed at inhibitors), 20 min; P04062; in the data active means potency below about 15 µM; inconclusive means mostly about 16 µM to 33 µM;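 further: the screen sought inhibitors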
#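 Wild-type enzyme at 0.2 nM final in 50mM citric acid/KH2PO4, 10mM sodium taurocholate, 0.01% tween-20, pH 5.9, with resorufin beta-D-glucopyranoside at 30 uM final. Compounds titrated, 20 min at RT, red fluorescence read; AC50 from titration.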
# A number is an active result; - = inactive; ? = inconclusive; . = no result given; [ ] = dose if it differs, or a comment. In the library only some 5.8% were active in any assay of this set; here they are far more common. Unless noted, the call rests on the fitted dose curve; in most records, active means well fitted curve in the direction sought with a large enough effect; inconclusive means small, poorly fitted or top-dose-only effect, or another doubt; inactive means no such curve, though single readings can be large; an effect the other way counts as inactive or inconclusive.
SMILES,HEK293 cAMP ctrl,PK Bst,TSHR ag,Luciferase inh,GBA mod
N[C@@H](CO)C(=O)NNCc1ccc(O)c(O)c1O,-,.,-,-,.
O=C(CSc1nc2ccccc2o1)Nc1nc2c(s1)CCCC2,32µM,-,?,10µM,-
O=C(c1cccc(F)c1)N1CCC2(CC1)CN(c1ncccn1)C2,-,.,.,-[11.4 µM],.
Cc1csc2ncc(C(=O)Nc3ccc4c(c3)OCCO4)c(=O)n12,-,.,-,-,.
COc1ccc2oc(=N)c(C(=O)Nc3ccccc3)cc2c1,-,8.2,-,32µM,-
c1coc(Cn2nnnc2CN2CCN(C3CCCCC3)CC2)c1,-,-,-,-,-
COc1ccccc1-c1ccc2ncnc(NCCN3CCOCC3)c2c1,-,.,-,-[2.29 µM],.
CS(=O)(=O)N1CCC2(CC1)CN(c1cccc(-c3ccccc3)c1)C2,-,.,-,-[11.4 µM],.
O=C1C(O)=C(O)C(=O)C(O)=C1O,-,.,-,-,.
CCOC(=O)CSc1nnc(-c2ccccc2NC(=O)c2ccccc2)o1,?,-,?,-,8.3
COC(=O)c1c(NC(=O)c2ccco2)sc(C(=O)Nc2ccc(F)cc2)c1C,25µM,-,?,-,-
COC(=O)C/C=C\[C@@H](C)[C@@H](/C=N\OC[C@@H](O)COCc1ccco1)NS(=O)(=O)c1ccc(C)cc1,-[11.4 µM],.,-[11.4 µM],-[11.4 µM],.
CCCC(=O)Nc1nc(-c2ccc3c(c2)OCCO3)cs1,-,.,-,-,.
CN(C)c1ccc(-c2nn3c(-c4ccncc4)nnc3s2)cc1,-,-,-,-,-
Nc1cc(S(N)(=O)=O)ccc1SSc1ccc(S(N)(=O)=O)cc1N,-[11.4 µM],.,-[11.4 µM],-[11.4 µM],.
CC(=O)O[C@@H](C)C[N+](C)(C)C,?,.,?,-,.
CS(=O)(=O)Nc1cccc(-c2nccc(Nc3ccc(F)cc3)n2)c1,-,.,-,-[2.29 µM],.
c1ccc(-c2cc3c(N4CCOCC4)ncnc3s2)cc1,-,.,-,-,.
COc1cc(OC)c(-c2nc3cnccc3n2C)cc1OC,-,-,-,-,-
CCc1ccc(-c2cn3nc(C)c(C)nc3n2)cc1,.,1.5,.,1µM,.
COc1ncc2nc(-c3cc(F)cc(F)c3)c(=O)n(CCC#N)c2n1,-,.,-,-[11.4 µM],.
CCOc1c(OC)cccc1C1CC(=O)Nc2cc3c(cc21)OCCO3 (stereo not given),-,.,25µM,-,.
Cc1ccc(OCC(=O)Nc2ccc(-c3nc4ncccc4o3)cc2)c(C)c1,-,-,16µM,-,-
COc1ccc(CNc2ccnc(-c3ccccc3Cl)n2)c(OC)c1,10µM,.,?,-[2.29 µM],.
Cc1cc(N2CCN(C)CC2)nc2ccc(NC(=O)c3ccc4c(c3)OCO4)cc12,-,.,-[11.4 µM],25µM,1.1
SMILES,HEK293 cAMP ctrl,PK Bst,TSHR ag,Luciferase inh,GBA mod
Cc1nn(Cc2ccccc2)c(Cl)c1C(=O)OCc1nnc(-c2ccc(Cl)cc2)o1,25µM,?,?,-,-
COc1ccc2c(c1)[n+]([O-])c(/C(C)=N/NC(N)=S)c(C)[n+]2[O-],-[11.4 µM],.,-[11.4 µM],-[11.4 µM],.
CCC/C=C(\CCC)C(NC(=O)c1ccco1)c1ccc(C(=O)OC)cc1 (stereo not given),25µM,.,?,.,.
OB(O)c1ccc(Br)cc1,-,.,?,.,.
O=C1C(C=Nc2ccccc2O)=C(O)c2ccccc21,-,7.3,-,7.9µM,-
COc1ccc(NC(=O)c2ccc(-c3ccc(-c4noc(C)n4)cc3C)cc2)cc1OCCN(C)C,-,.,-,-,.
Cc1ccc(S(=O)(=O)N2CCN(C)CC2)cc1-c1nnc2c3ccccc3c(C)nn12,-,-,4µM,-,-
Cc1noc(C)c1C(=O)N1CCC2(CC1)CCN(c1ncccn1)CC2,-,.,-,-[11.4 µM],.
CCCn1c(C)nc2c(N3CCC(N(C)C)C3)nc(C)nc21 (stereo not given),-,.,-,.,.
O=C(NC1=NC2CCCCC2N1)c1ccccc1 (stereo not given),-,?,-,1.3µM,?
O=C(Nc1nc(-c2ccc3c(c2)OCO3)cs1)C1CC1,-,.,-,13µM,.
COc1cccc(OCCSc2nnc3sc4ccccc4n23)c1,16µM,.,?,-,-
COc1ccc(Cn2c(-c3ccco3)nc3oc4ccccc4c(=O)c3c2=O)cc1,-,-,-,-,-
CCCOc1ccc(C(=O)C(c2ccccc2)N2CCOCC2)cc1 (stereo not given),25µM,-,?,-,-
COC(=O)c1sccc1NC(=O)c1cc2c(s1)CCCC2,?,.,?,20µM,.
CN(C)c1ccc(N/C=C/C(=O)c2ccccc2)cc1,-,0.42,-,0.32µM,-
O=C(Nc1ccc(NC(=O)C2CC2)nc1)c1ccccn1,-,-,-,20µM,-
Cn1c(-c2ccc3ccccc3n2)nc2cnccc21,-,?,-,13µM,-
COCCNc1c(-c2ccc(O)cc2)nc2ccc(Cl)cn12,-,-,-,-,6.9
COCCn1nnnc1C(c1ccc(Cl)cc1)N1CCSCC1 (stereo not given),16µM,-,?,-,-
S=C(c1ccc(-c2cc(Cl)ccc2Cl)o1)N1CCOCC1,-,.,.,.,.
CC(C)CN1CC2(CCN(S(=O)(=O)c3ccccc3)CC2)C1,-,.,-,-[11.4 µM],.
c1cc(-c2nc3cc(Cc4ccc5oc(-c6ccncc6)nc5c4)ccc3o2)ccn1,-,-,-,-,-
CC(=O)N1CCN(c2ccc(NCc3ccc(C)s3)cc2)CC1,-,.,-,-,.
COc1cccc(NC(=O)c2ccccc2-c2nc(-c3ccccc3)no2)c1,10µM,-,?,-,-
SMILES,HEK293 cAMP ctrl,PK Bst,TSHR ag,Luciferase inh,GBA mod
CN(C)c1nc(NCc2ccccc2)nc(Oc2ccc(=O)[nH]n2)n1,-,-,20µM,-,-
Cc1ccc(N2C(=O)c3ccccc3C2Nc2ccccc2F)nc1 (stereo not given),?,.,?,-,.
COc1ccc(-n2nc(C(=O)Nc3ccc4c(c3)OCO4)c3ccccc3c2=O)cc1,16µM,-,?,-,-
Cc1nc(NCc2ccccc2)c2nc(-c3ccccc3)n(C(C)CN(C)C)c2n1 (stereo not given),-,.,-,.,.
O=C(Nc1ccc2c(c1)OCCO2)c1cncc(Br)c1,-,-,-,10µM,-
COc1ccc(-n2nc(C(=O)NCC(=O)N3CCN(c4ccccn4)CC3)c3ccccc3c2=O)cc1,-,8.2,-,3.2µM,-
CO[C@@H]1COC(=O)C/C=C\[C@@H](C)[C@H](OC)COC(=O)C/C=C\[C@H]1C,-[11.4 µM],.,-[11.4 µM],-[11.4 µM],.
O=C(CS(=O)(=O)c1cn(Cc2cccc(F)c2)c2ccccc12)N1CCOCC1,-,-,-,-,-
COc1ccccc1C(=O)Nc1c2c(nn1-c1cccc(C)c1C)CS(=O)(=O)C2,5µM,-,?,-,-
Oc1ccccc1Nc1nc(NCC2CCCO2)c2ccccc2n1 (stereo not given),-,.,-,-,0.43
CCc1c(-c2ccccc2)nc2nc(C)c(C)nn12,-,.,-,-,.
NC(=O)C1=CN([C@@H]2O[C@@H](COP(=O)(O)OP(=O)(O)OC[C@@H]3O[C@H](n4cnc5c(N)ncnc54)[C@@H](OP(=O)(O)O)[C@@H]3O)[C@H](O)[C@@H]2O)C=CC1,?,.,?,-,.
COC(=O)NC(c1cccc(F)c1)C(C(C)=O)C(=O)OC (stereo not given),-[11.4 µM],.,-[11.4 µM],.,.
COCCN(CCOC)c1ncc(Cl)c(C(=O)c2c(C)cc3ccccn23)n1,32µM,-,?,-,-
CN1CCN(c2nc(-c3ccc4c(c3)OCO4)nc3ccccc23)CC1,-,.,-,-[2.29 µM],.
c1ccc2c(N3CCCCC3)nc(N3CCCC3)nc2c1,13µM,-,?,-,-
CC1(C)Cc2c(sc3nc(-c4cccs4)n(N)c(=O)c23)CO1,-,-,.,13µM,-
